From PubChem BioAssay
Activity calls are given as the source filed them.

What was measured:
[1] = tested on: PRMT1 (protein arginine N-methyltransferase 1); test: small molecules binding arginine methyltransferase PRMT1 – biochemical, small-molecule microarray, 635 nm fluorescence, primary screen (AID 1088); conditions: higher = more signal;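 further: binding of Prmt1 protein to compounds spotted on small-molecule microarray slides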
[2] = growth effects on S. cerevisiae YJM789 – YJM789 clinical isolate, OD600, 24 h, basal, primary screen (AID 1089); conditions: higher = more signal, called active from +8 up or from −8 down;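 further: growth of clinical yeast isolate S. cerevisiae YJM 789 seeded 1000 cells per well; test concentration not given here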
[3] = S. pombe growth modifiers, basal conditions – strain 972, OD600, 24 h, no modulator, primary screen (AID 1090);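 further: basal condition with compound alone and no growth modifier present; test concentration not given here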; conditions: S. pombe 972 growth, higher = more signal, called active from +8 up or from −8 down
[4] = budding yeast growth modifiers under rapamycin – strain BY4716, OD600, 96 h, primary screen (AID 1091); further: test concentration not given here; conditions: S. cerevisiae BY4716 + rapamycin, higher = more signal, called active from +8 up or from −8 down
[5] = biological target: Torsin-1A-interacting protein 2 (Homo sapiens) (UniProt Q8NFQ8); test: small molecules binding lysate-expressed LULL1 – cell lysate, human LULL1 lysate, 635/667 nm fluorescence, primary screen (AID 1092); conditions: small-molecule microarray, hLULL1 lysate binding, 635 nm fluorescence; higher = more signal;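 further: probe is lysate of COS7 cells overexpressing human LULL1; score merges per-feature 667 nm fluorescence with signal-to-noise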
[6] = optical density change of DRC41 E. coli – strain DRC41, OD650, 24 h, E. coli filamentation project, primary screen (AID 1093);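 further: MC1000 strain lacking acrAB efflux and sulA so SOS filamentation is blocked; test concentration not given here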; conditions: E. coli DRC41 growth, higher = more signal, called active from +8 up or from −8 down
[7] = probe aLefty2 binding to arrayed compounds – biochemical, biotinylated probe, 635/667 nm fluorescence, primary screen (AID 1094); conditions: small-molecule microarray, higher = more signal;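 further: score merges spot fluorescence near 667 nm with spot signal-to-noise ratio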
[8] = tested on: Noggin (protein binding on small-molecule microarray); test: small molecules binding Noggin protein – biochemical, 635/667 nm fluorescence, primary screen (AID 1095); conditions: 635 nm fluorescence, higher = more signal;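 further: score merges 667 nm feature fluorescence with signal to noise over triplicate slides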
[9] = biological target: Neurogenic locus notch homolog protein 3 (Homo sapiens) (UniProt Q9UM47); test: small molecules binding NOTCH3 protein – biochemical, 635/667 nm fluorescence, primary screen (AID 1096); conditions: small-molecule microarray, 635 nm fluorescence, higher = more signal
[10] = probe aEGFR binding to arrayed compounds – biochemical, biotinylated probe, 635/667 nm fluorescence, primary screen (AID 1097); conditions: small-molecule microarray, higher = more signal;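 further: probe is a biotinylated anti-EGFR antibody binding compounds printed on slides; score combines fluorescence near 667 nm and signal to noise of each spot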

Neurogenic locus notch homolog protein 3 (Homo sapiens), sequence (Q9UM47 whole entry, looked up): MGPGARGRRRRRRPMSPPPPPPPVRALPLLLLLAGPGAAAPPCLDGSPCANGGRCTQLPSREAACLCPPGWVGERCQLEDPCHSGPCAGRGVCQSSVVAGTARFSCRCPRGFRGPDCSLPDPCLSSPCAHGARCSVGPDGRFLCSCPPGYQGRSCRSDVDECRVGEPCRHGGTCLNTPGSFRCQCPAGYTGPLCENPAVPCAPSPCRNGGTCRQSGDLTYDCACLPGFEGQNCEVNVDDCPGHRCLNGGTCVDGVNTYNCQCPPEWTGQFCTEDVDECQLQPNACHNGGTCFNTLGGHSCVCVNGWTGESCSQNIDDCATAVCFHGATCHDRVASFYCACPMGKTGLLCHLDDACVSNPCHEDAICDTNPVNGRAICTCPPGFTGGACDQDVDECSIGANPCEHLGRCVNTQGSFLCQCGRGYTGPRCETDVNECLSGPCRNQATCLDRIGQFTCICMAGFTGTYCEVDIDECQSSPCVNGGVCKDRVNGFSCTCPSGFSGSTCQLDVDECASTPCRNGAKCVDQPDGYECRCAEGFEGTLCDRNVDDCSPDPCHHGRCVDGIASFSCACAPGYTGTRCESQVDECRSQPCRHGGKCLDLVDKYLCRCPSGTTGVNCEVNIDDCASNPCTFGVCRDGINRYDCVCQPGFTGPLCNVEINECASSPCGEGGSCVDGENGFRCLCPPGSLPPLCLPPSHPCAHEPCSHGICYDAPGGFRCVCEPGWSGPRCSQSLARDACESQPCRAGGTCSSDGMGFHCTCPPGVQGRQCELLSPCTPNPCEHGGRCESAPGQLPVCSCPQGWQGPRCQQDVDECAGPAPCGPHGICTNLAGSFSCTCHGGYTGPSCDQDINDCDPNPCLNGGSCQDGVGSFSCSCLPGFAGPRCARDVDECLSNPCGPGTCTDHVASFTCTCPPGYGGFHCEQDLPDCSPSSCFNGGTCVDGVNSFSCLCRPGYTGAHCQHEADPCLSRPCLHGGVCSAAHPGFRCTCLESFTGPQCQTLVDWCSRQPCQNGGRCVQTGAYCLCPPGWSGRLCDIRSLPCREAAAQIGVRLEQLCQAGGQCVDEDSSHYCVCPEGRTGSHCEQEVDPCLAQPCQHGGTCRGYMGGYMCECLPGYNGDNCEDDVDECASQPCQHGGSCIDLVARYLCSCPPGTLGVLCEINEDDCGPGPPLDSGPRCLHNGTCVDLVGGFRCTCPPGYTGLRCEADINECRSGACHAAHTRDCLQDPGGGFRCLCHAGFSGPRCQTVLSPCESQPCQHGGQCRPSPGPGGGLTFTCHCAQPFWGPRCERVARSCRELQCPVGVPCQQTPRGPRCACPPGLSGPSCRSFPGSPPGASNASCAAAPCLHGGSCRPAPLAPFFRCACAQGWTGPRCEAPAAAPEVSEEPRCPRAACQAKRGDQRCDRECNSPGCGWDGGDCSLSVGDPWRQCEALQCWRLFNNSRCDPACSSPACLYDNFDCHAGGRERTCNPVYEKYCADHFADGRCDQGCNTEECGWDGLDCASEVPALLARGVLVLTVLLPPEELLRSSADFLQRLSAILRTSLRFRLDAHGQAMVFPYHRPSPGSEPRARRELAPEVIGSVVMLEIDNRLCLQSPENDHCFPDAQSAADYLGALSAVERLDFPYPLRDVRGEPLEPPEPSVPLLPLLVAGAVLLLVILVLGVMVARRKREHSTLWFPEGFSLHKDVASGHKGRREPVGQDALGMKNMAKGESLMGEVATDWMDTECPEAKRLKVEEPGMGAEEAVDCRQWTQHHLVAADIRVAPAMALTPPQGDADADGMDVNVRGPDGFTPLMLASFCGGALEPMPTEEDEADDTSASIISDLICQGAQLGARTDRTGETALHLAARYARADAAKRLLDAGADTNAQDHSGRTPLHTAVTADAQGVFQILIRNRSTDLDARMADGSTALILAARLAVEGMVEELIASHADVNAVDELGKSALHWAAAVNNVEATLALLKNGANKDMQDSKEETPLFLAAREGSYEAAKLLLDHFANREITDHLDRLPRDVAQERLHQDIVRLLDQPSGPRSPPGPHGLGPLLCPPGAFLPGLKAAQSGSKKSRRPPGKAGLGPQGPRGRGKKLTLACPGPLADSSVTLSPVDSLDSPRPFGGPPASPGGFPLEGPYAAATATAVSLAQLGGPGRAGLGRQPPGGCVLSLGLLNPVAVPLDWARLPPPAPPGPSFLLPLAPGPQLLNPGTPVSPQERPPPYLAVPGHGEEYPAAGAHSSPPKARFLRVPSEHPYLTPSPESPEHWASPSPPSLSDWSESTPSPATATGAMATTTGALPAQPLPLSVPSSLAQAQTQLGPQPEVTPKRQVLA
Torsin-1A-interacting protein 2 (Homo sapiens), sequence (Q8NFQ8 whole entry, looked up): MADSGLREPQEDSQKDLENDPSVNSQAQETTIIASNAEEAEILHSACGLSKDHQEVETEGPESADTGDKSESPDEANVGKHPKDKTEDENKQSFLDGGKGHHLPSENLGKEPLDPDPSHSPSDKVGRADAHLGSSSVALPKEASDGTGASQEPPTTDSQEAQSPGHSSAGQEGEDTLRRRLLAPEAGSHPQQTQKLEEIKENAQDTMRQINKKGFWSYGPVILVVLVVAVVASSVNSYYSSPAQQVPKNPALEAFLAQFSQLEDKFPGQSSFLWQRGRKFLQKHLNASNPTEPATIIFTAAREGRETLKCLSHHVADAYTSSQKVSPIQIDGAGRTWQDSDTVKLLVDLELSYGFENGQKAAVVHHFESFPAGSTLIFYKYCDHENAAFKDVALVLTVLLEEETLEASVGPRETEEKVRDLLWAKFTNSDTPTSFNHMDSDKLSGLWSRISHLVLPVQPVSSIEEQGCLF

CN1C(=O)C2C=CC(C(O)c3c(F)cccc3Cl)N(Nc3ccccc3)C2C1=O (stereo not given)
composite z-score [1]: 1.04
z-score [2]: -0.0908 (inactive)
z-score [3]: 1.19 (inactive)
z-score [4]: 0.437 (inactive)
composite z-score [5]: 3.44
z-score [6]: -0.757 (inactive)
composite z-score [7]: 0.244
composite z-score [8]: 0.0319
composite z-score [9]: 1.07
composite z-score [10]: 0.0562

C=CC[C@]12N=C(c3ccc(OCCCO)cc3)O[C@H]1c1ccccc1N(C)C2=O
composite z-score [1]: 1.57
z-score [2]: -0.167 (inactive)
z-score [3]: -4.1 (inactive)
z-score [4]: 0.532 (inactive)
composite z-score [5]: 2.78
z-score [6]: -0.479 (inactive)
composite z-score [7]: 0.28
composite z-score [8]: 0.798
composite z-score [9]: 0.725
composite z-score [10]: 0.0488

COCCCNC(=O)[C@@]1(Sc2ccc(C)cc2)CC(=O)N(C2Cc3ccccc3C2)[C@@H]1c1ccc(CO)cc1I
composite z-score [1]: -0.649
z-score [2]: -0.881 (inactive)
z-score [3]: -1.79 (inactive)
z-score [4]: 1.43 (inactive)
composite z-score [5]: -0.165
z-score [6]: -0.421 (inactive)
composite z-score [7]: -0.0441
composite z-score [8]: -1.39
composite z-score [9]: -1.16
composite z-score [10]: -0.251

C=CCOC(=O)[C@H]1[C@@H]2C(=O)O[C@@H](c3ccccc3)[C@@H](c3ccccc3)N2[C@@H](c2ccc(OCCOC(=O)[C@H]3C[C@H]4C(=O)N[C@@H](CCCC[N+](C)(C)C)C(=O)N4[C@H]3c3cccc(OCCO)c3)cc2)[C@]12C(=O)Nc1ccc(I)cc12
composite z-score [1]: 1.29
z-score [2]: 1.11 (inactive)
z-score [3]: 2.23 (inactive)
z-score [4]: 4.75 (inactive)
composite z-score [5]: 0.7
z-score [6]: 0.396 (inactive)
composite z-score [7]: -0.166
composite z-score [8]: 0.673
composite z-score [9]: 0.456
composite z-score [10]: 0.002

[N-]=[N+]=Nc1ccccc1[C@H]1OC(c2ccc(OCCCO)cc2)=N[C@@]1(CCS(=O)(=O)c1ccccc1)C(=O)N1CCCCC1
composite z-score [1]: 1.51
z-score [2]: -0.347 (inactive)
z-score [3]: 0.189 (inactive)
z-score [4]: 2.73 (inactive)
composite z-score [5]: 3.16
z-score [6]: -0.413 (inactive)
composite z-score [7]: 0.428
composite z-score [8]: 0.0467
composite z-score [9]: 1.12
composite z-score [10]: 0.176

C=C1C2CC3C(=C4C(CO[C@@H]4[C@H]4CCCN4S(=O)(=O)c4ccccc4[N+](=O)[O-])C4C(=O)N(C)C(=O)C34)CC2C(=O)N1C (stereo not given in full)
composite z-score [1]: 0.627
z-score [2]: -0.0815 (inactive)
z-score [3]: -4.92 (inactive)
z-score [4]: -0.824 (inactive)
composite z-score [5]: 0.303
z-score [6]: -0.509 (inactive)
composite z-score [7]: -0.139
composite z-score [8]: 0.082
composite z-score [9]: 0.22
composite z-score [10]: 0.106

CN(C)C(=O)[C@]1(CCC(=O)OC(C)(C)C)N=C(c2ccc(OCCCO)cc2)O[C@@H]1c1ccccc1
composite z-score [1]: 0.637
z-score [2]: 0.182 (inactive)
z-score [3]: -0.993 (inactive)
z-score [4]: -0.273 (inactive)
composite z-score [5]: 3.56
z-score [6]: 1.27 (inactive)
composite z-score [7]: 0.0601
composite z-score [8]: -0.674
composite z-score [9]: -0.301
composite z-score [10]: 0.625

CC=CC(O)C1C=CC2C(=O)N(C)C(=O)C2N1N1CCCCC1 (stereo not given)
composite z-score [1]: 1.34
z-score [2]: -0.322 (inactive)
z-score [3]: 1.01 (inactive)
z-score [4]: -0.207 (inactive)
composite z-score [5]: 3.52
z-score [6]: -1.53 (inactive)
composite z-score [7]: 0.0974
composite z-score [8]: 0.605
composite z-score [9]: 1.09
composite z-score [10]: -0.115

C[C@H]1C2=C3C(CC[C@H]4C(OCc5ccc(F)cc5C(F)(F)F)OC[C@](C)([C@@H]34)N(C(=O)OC(C)(C)C)C2)C2COC(=O)OCC21 (stereo not given in full)
composite z-score [1]: 0.63
z-score [2]: -0.271 (inactive)
z-score [3]: -1.22 (inactive)
z-score [4]: 0.258 (inactive)
composite z-score [5]: 3.52
z-score [6]: -1.4 (inactive)
composite z-score [7]: 0.453
composite z-score [8]: -0.618
composite z-score [9]: 1.07
composite z-score [10]: -0.019

COc1ccc(NN2C(C(O)c3ccccn3)C=CC3C(=O)N(C4CCCCC4)C(=O)C32)cc1 (stereo not given)
composite z-score [1]: 1.56
z-score [2]: -0.199 (inactive)
z-score [3]: -0.121 (inactive)
z-score [4]: 0.151 (inactive)
composite z-score [5]: 3.26
z-score [6]: 0.265 (inactive)
composite z-score [7]: 0.282
composite z-score [8]: 0.05
composite z-score [9]: 1.05
composite z-score [10]: 0.134

C=CCC(OC(C)=O)[C@@H]1[C@@H](N(Cc2ccc(-c3ccccc3)cc2)C(=O)c2cccc3ccccc23)c2cc(OCCCO)ccc2N1C(=O)Cc1ccc2ccccc2c1 (stereo not given in full)
composite z-score [1]: -0.419
z-score [2]: -0.554 (inactive)
z-score [3]: -0.691 (inactive)
z-score [4]: -0.311 (inactive)
composite z-score [5]: 0.95
z-score [6]: 0.153 (inactive)
composite z-score [7]: -0.0407
composite z-score [8]: 0.514
composite z-score [9]: -0.377
composite z-score [10]: -0.123

CCOC(=O)[C@H]1C/C=C/C[C@H](C(=O)OCC)C(=O)O[C@H]2[C@@H](OC)O[C@H](CO)[C@@H](OC(=O)CCc3ccccc3)[C@@H]2OC1=O
composite z-score [1]: 0.182
z-score [2]: 0.491 (inactive)
z-score [3]: -1.29 (inactive)
z-score [4]: 15.2 (active)
composite z-score [5]: 0.0772
z-score [6]: -0.677 (inactive)
composite z-score [7]: -0.132
composite z-score [8]: 0.0226
composite z-score [9]: 0.01
composite z-score [10]: -0.314

CC=CC(O)C1C=CC2C(=O)N(c3ccccc3)C(=O)C2N1Nc1ccccc1 (stereo not given)
composite z-score [1]: 1.55
z-score [2]: 0.0831 (inactive)
z-score [3]: -0.32 (inactive)
z-score [4]: -0.474 (inactive)
composite z-score [5]: 3.33
z-score [6]: 0.143 (inactive)
composite z-score [7]: 0.209
composite z-score [8]: 0.0919
composite z-score [9]: 1.09
composite z-score [10]: 0.113

C=C(COC)/C(=C/C[C@@H](OC(=O)c1ccncc1)c1cccc(OCCO)c1)c1cnc2ccccc2c1
composite z-score [1]: 1.55
z-score [2]: -19.8 (active)
z-score [3]: -20.6 (active)
z-score [4]: -3.52 (inactive)
composite z-score [5]: 2.2
z-score [6]: 0.682 (inactive)
composite z-score [7]: 0.266
composite z-score [8]: 1.61
composite z-score [9]: 1.02
composite z-score [10]: 0.0892

CC(CO)N1C(=O)[C@@H]2C3C(=O)OCCC/C=C\[C@H]3OC23C=CCN(Cn2nnc4ccccc42)C(=O)[C@@H]13 (stereo not given in full)
composite z-score [1]: -1.18
z-score [2]: 0.216 (inactive)
z-score [3]: -0.152 (inactive)
z-score [4]: -0.637 (inactive)
composite z-score [5]: -1.1
z-score [6]: 0.333 (inactive)
composite z-score [7]: -0.198
composite z-score [8]: -0.254
composite z-score [9]: 0.219
composite z-score [10]: -0.152

C=CCOC(=O)[C@H]1[C@@H]2C(=O)O[C@@H](c3ccccc3)[C@@H](c3ccccc3)N2[C@@H](c2ccc(OCCOC(=O)[C@H]3C[C@H]4C(=O)N[C@@H](Cc5ccccc5)C(=O)N4[C@H]3c3ccc(O)cc3)cc2)[C@]12C(=O)Nc1ccc(I)cc12
composite z-score [1]: 1.55
z-score [2]: 0.827 (inactive)
z-score [3]: 1.36 (inactive)
z-score [4]: 3.95 (inactive)
composite z-score [5]: 2.39
z-score [6]: -0.305 (inactive)
composite z-score [7]: -0.0267
composite z-score [8]: 1.69
composite z-score [9]: 1.05
composite z-score [10]: -0.118

O=C1O[C@@H](c2ccccc2)[C@@H](c2ccccc2)N2[C@@H](c3ccc(O)cc3)[C@]3(C(=O)Nc4ccc(C#CCCO)cc43)[C@@H](C(=O)NC[C@H](O)c3ccccc3)[C@H]12
composite z-score [1]: 0.581
z-score [2]: 0.235 (inactive)
z-score [3]: -0.137 (inactive)
z-score [4]: 0.914 (inactive)
composite z-score [5]: 2.9
z-score [6]: 0.231 (inactive)
composite z-score [7]: -0.112
composite z-score [8]: 1.11
composite z-score [9]: -0.494
composite z-score [10]: -0.202

COCCOC(=O)N1C(=O)[C@@]2(c3cc(C#CC4(O)CCCCCC4)ccc31)[C@H](c1ccccc1OCCO)N1[C@H](c3ccccc3)[C@H](c3ccccc3)OC(=O)[C@H]1[C@@H]2C(N)=O
composite z-score [1]: 1.54
z-score [2]: 1.74 (inactive)
z-score [3]: 0.699 (inactive)
z-score [4]: 5.17 (inactive)
composite z-score [5]: 2.24
z-score [6]: -0.175 (inactive)
composite z-score [7]: -0.102
composite z-score [8]: 1.06
composite z-score [9]: 1.05
composite z-score [10]: 0.0254

CC(C)C(=C=CC[C@@H](O)c1ccccc1OCCO)C[C@@H](O)COCc1ccccc1
composite z-score [1]: 1.29
z-score [2]: -19.2 (active)
z-score [3]: -20.5 (active)
z-score [4]: -3.68 (inactive)
composite z-score [5]: 1.16
z-score [6]: 1.44 (inactive)
composite z-score [7]: -0.139
composite z-score [8]: 1.24
composite z-score [9]: 0.388
composite z-score [10]: 0.001
